Results published in PubChem BioAssay AID2111 (National Center for Advancing Translational Sciences (NCATS), 2009).
Active and inactive are the calls of the source. Where a call stands in place of a potency, no number is given. The call rests on the fitted dose curve; in most records, active means well fitted curve in either direction with a large enough effect; inconclusive means small, poorly fitted or top-dose-only effect; inactive means no such curve, though single readings can be large or run the other way.

target: Lysosomal alpha-glucosidase (Homo sapiens) (UniProt P10253); experiment: Confirmation of Inhibitors and Activators of Human alpha-Glucosidase From Spleen Homogenate Using an Alternate Red Fluorescent Susbtrate; settings: resorufin-glucoside fluorescence; series mostly up to 62.8 µM
Excerpt: NIH Chemical Genomics Center [NCGC] NIH Molecular Libraries Probe Production centers Network [MLPCN] MLPCN Grant: 1R03MH084841-01 Assay Submitter (PI): Wei Zheng NCGC Assay Overview: Alpha-glucosidase is responsible for hydrolysis of terminal, non-reducing 1,4-linked alpha-D-glucose residues with release of alpha-D-glucose. It is a lysosomal hydrolase that is required for the degradation of a small percentage (1-3%) of cellular glycogen in human. Deficiency of this enzyme results in glycogen-storage disease type II (GSDII), also referred to as Pompe disease, an autosomal recessive disorder. Structurally normal glycogen is accumulated in lysosomes and cytoplasm in affected patients, primarily in muscle tissues. Excessive glycogen storage within lysosomes may interrupt normal functioning of other organelles and leads to cellular injury. In turn, this leads to enlargement and dysfunction of the entire organ involved (eg, cardiomyopathy and muscle weakness). It has reported that the improper folding and trafficking of alpha-glucosidase resultinged from the genetic mutations may account for a significant number of Pomrope patients. […] We optimized this alpha-glucosidase assay in 1536-well plate format for identifying the novel small molecule inhibitors with the structures other than the sugar analogs in order to develop the new pharmacological chaperones. In particular, this assay is directed towards discovering compounds active in a more natural setting, tissue homogenate, that may have been missed by screens of the purified enzyme under more stringent conditions. This assay attempted to confirm hits from the primary screening using an alternate fluor than the primary screen used.
NCGC Assay Protocol Summary: This is a fluorogenic enzyme assay with Resorufin-alpha-D-glucopyranoside as the substrate and human spleen homogenate containing alpha-glucosidase as the enzyme preparation. Upon hydrolysis of this fluorogenic substrate, the resulting product, resorufin (which excites at 573 nm and emits at 610 nm) can be detected by a fluorescence plate reader. Data were normalized to the controls for basal activity (without enzyme) and 100% activity (with enzyme). The AC50 values were determined from concentration-response data modeled with the standard Hill equation. Assay buffer: 50 mM citric acid (titrated with potassium phosphate to pH 5.0), 0.01% Tween-20 (pH 5.0 is an optimal condition for this enzyme assay) 1536-well assay protocol for the alpha-glucosidase from human spleen homogenate: (1) Add 2 ul/well spleen homogenate (1 ug) (2) Add 23 nL compounds in DMSO solution. The final titration was 0.5 nM to 58 uM. (3) Add 2 ul of substrate (1 mM final) (4) Incubate at 37 C for 40 min (5) Add 2 ul stop solution (1M NaOH and 1M Glycine mixture, pH 10) (6) Detect the assay plate in a ViewLux plate reader (PerkinElmer) with […]. Keywords: Alpha-glucosidase, Pompe Disease, pharmacological chaperone, chaperone therapy, high throughput screening, alpha-glucosidase inhibitor, MLSMR, MLSCN, NIH Roadmap, qHTS and NCGC

Row | SMILES | Potency
1 | COc1ccc(C#Cc2c[nH]c(=O)c3cncnc23)cc1OC | inactive
2 | N#Cc1ccc(N2CCN(S(=O)(=O)c3ccc4c(c3)CC(=O)N4)CC2)cc1 | 1.63 µM [inhibitor] (active)
3 | O=c1[nH]cc(C#Cc2ccccc2)c2ncncc12 | inactive
4 | CCCN1CNc2c(c(=O)[nH]c(=S)n2CCc2cccc(OC)c2OC)C1 | 15.8 µM (active)
5 | Cc1ccc(S(=O)(=O)N2CCN(C(=O)N(c3ccccc3)c3ccccc3)CC2)cc1 | inactive
6 | Clc1ncc(C#Cc2ccccc2)c2ncncc12 | inactive
7 | CCCN1CNc2c(c(=O)[nH]c(=S)n2CCc2ccccc2OC)C1 | 14.1 µM (active)
8 | COc1ccc(CCn2c3c(c(=O)[nH]c2=S)CN(c2ccccc2)CN3)cc1OC | 25.1 µM (active)
9 | COc1ccc(CCn2c(=S)[nH]c(=O)c3c(C)cc(C)nc32)cc1OC | inactive
10 | Cc1ccc(N2CCN(S(=O)(=O)c3ccc4c(c3)CC(=O)N4)CC2)cc1 | inactive
11 | CCCN1CNc2c(c(=O)[nH]c(=S)n2CCc2cccc(C)c2C)C1 | 3.98 µM (active)
